In the supplement of paper PMC6853941:

These compounds were tested on MCF10A (assay: perturbation Mahalanobis distance of morphological profile vs DMSO controls (Mahalanobis distance (SD units)); higher = stronger morphological change, active = 7 or more). Conditions: screen batch: Batch1_Mahalanobis_Distance; 72 h.
Description: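 MCF10A cells were seeded onto drugs dispensed acoustically into 384-well plates, using one dose per drug chosen from its human peak plasma concentration, and incubated for 72 h at 37 °C. Cells were stained for DNA, tubulin and mitochondria and imaged; 78 CellProfiler features were extracted, plate-normalised and compared with DMSO wells.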

SMILES | perturbation Mahalanobis distance
CNCCCC12CCC(c3ccccc31)c1ccccc12 [Maprotiline] (10.8 µM) | 3.39 (inactive)
CCCN[C@H]1CCc2nc(N)sc2C1 [Pramipexole] (0.15 µM) | 2.79 (inactive)
CC(C)C(=O)Nc1ccc([N+](=O)[O-])c(C(F)(F)F)c1 [Flutamide] (27.2 µM) | 4.39 (inactive)
CC(C)N=C(N)/N=C(\N)Nc1ccc(Cl)cc1 [Proguanil] (3 µM) | 2.24 (inactive)
OC(c1cc(C(F)(F)F)nc2c(C(F)(F)F)cccc12)C1CCCCN1 (stereo not given) [Mefloquine] (23.8 µM) | 13.3 (active)
CC1(C)O[C@@H]2[C@@H](CO[C@@]3(COS(N)(=O)=O)OC(C)(C)O[C@@H]23)O1 [Topiramate] (76.6 µM) | 2.96 (inactive)
Cc1cc2cc3c(C)cc(=O)oc3c(C)c2o1 [Trioxsalen] (0.07 µM) | 2.32 (inactive)
CC(N=C(NC#N)Nc1ccncc1)C(C)(C)C (stereo not given) [Pinacidil] (8.3 µM) | 4.94 (inactive)
O=C1CCc2ccc(OCCCCN3CCN(c4cccc(Cl)c4Cl)CC3)cc2N1 [Aripiprazole] (3.3 µM) | 2.24 (inactive)
Cc1ncc([N+](=O)[O-])n1CCO [Metronidazole] (58.4 µM) | 3.04 (inactive)
Cc1ccsc1C(=CCCN1CCC[C@@H](C(=O)O)C1)c1sccc1C [Tiagabine] (2.7 µM) | 2.46 (inactive)
Cc1nnc(C(C)C)n1C1C[C@H]2CC[C@@H](C1)N2CC[C@H](NC(=O)C1CCC(F)(F)CC1)c1ccccc1 (stereo not given in full) [Maraviroc] (11.35 µM) | 2.84 (inactive)
CCN(CCO)CCCC(C)Nc1ccnc2cc(Cl)ccc12 (stereo not given) [Hydroxychloroquine] (1.5 µM) | 3.38 (inactive)
Clc1ccc(C(c2ccccc2Cl)C(Cl)Cl)cc1 (stereo not given) [Mitotane] (62.5 µM) | 3.41 (inactive)
CC12CCC(=O)C=C1C=CC1C2CCC2(C)C1CCC21CCC(=O)O1 (stereo not given) [Canrenone] (3 µM) | 3.06 (inactive)
CS(=O)(=O)OCCCCOS(C)(=O)=O [Busulfan] (1.4 µM) | 2.31 (inactive)
OC(CCCN1CCCCC1)(c1ccccc1)c1ccccc1 [Diphenidol] (2.6 µM) | 2.49 (inactive)
OC(CCN1CCCCC1)(c1ccccc1)C1CCCCC1 (stereo not given) [Trihexyphenidyl] (3.3 µM) | 1.96 (inactive)
CC(C)(Sc1cc(C(C)(C)C)c(O)c(C(C)(C)C)c1)Sc1cc(C(C)(C)C)c(O)c(C(C)(C)C)c1 [Probucol] (12.58 µM) | 2.88 (inactive)
N=C(N)c1ccc(OCCCCCOc2ccc(C(=N)N)cc2)cc1 [Pentamidine] (7.4 µM) | 7.67 (active)

Same assay, conditions: screen batch: Batch2_Mahalanobis_Distance; 72 h

SMILES | perturbation Mahalanobis distance
CNCCCC12CCC(c3ccccc31)c1ccccc12 [Maprotiline] (10.8 µM) | 6.41 (inactive)
CCCN[C@H]1CCc2nc(N)sc2C1 [Pramipexole] (0.15 µM) | 2.65 (inactive)
CC(C)C(=O)Nc1ccc([N+](=O)[O-])c(C(F)(F)F)c1 [Flutamide] (27.2 µM) | 6.63 (inactive)
CC(C)N=C(N)/N=C(\N)Nc1ccc(Cl)cc1 [Proguanil] (3 µM) | 3.24 (inactive)
OC(c1cc(C(F)(F)F)nc2c(C(F)(F)F)cccc12)C1CCCCN1 (stereo not given) [Mefloquine] (23.8 µM) | 17.1 (active)
CC1(C)O[C@@H]2[C@@H](CO[C@@]3(COS(N)(=O)=O)OC(C)(C)O[C@@H]23)O1 [Topiramate] (76.6 µM) | 3.08 (inactive)
Cc1cc2cc3c(C)cc(=O)oc3c(C)c2o1 [Trioxsalen] (0.07 µM) | 2.45 (inactive)
CC(N=C(NC#N)Nc1ccncc1)C(C)(C)C (stereo not given) [Pinacidil] (8.3 µM) | 4.16 (inactive)
O=C1CCc2ccc(OCCCCN3CCN(c4cccc(Cl)c4Cl)CC3)cc2N1 [Aripiprazole] (3.3 µM) | 2.92 (inactive)
Cc1ncc([N+](=O)[O-])n1CCO [Metronidazole] (58.4 µM) | 2.36 (inactive)
Cc1ccsc1C(=CCCN1CCC[C@@H](C(=O)O)C1)c1sccc1C [Tiagabine] (2.7 µM) | 3.14 (inactive)
Cc1nnc(C(C)C)n1C1C[C@H]2CC[C@@H](C1)N2CC[C@H](NC(=O)C1CCC(F)(F)CC1)c1ccccc1 (stereo not given in full) [Maraviroc] (11.35 µM) | 2.67 (inactive)
CCN(CCO)CCCC(C)Nc1ccnc2cc(Cl)ccc12 (stereo not given) [Hydroxychloroquine] (1.5 µM) | 2.9 (inactive)
Clc1ccc(C(c2ccccc2Cl)C(Cl)Cl)cc1 (stereo not given) [Mitotane] (62.5 µM) | 4.02 (inactive)
CC12CCC(=O)C=C1C=CC1C2CCC2(C)C1CCC21CCC(=O)O1 (stereo not given) [Canrenone] (3 µM) | 3.02 (inactive)
CS(=O)(=O)OCCCCOS(C)(=O)=O [Busulfan] (1.4 µM) | 2.95 (inactive)
OC(CCCN1CCCCC1)(c1ccccc1)c1ccccc1 [Diphenidol] (2.6 µM) | 3.04 (inactive)
OC(CCN1CCCCC1)(c1ccccc1)C1CCCCC1 (stereo not given) [Trihexyphenidyl] (3.3 µM) | 2.42 (inactive)
CC(C)(Sc1cc(C(C)(C)C)c(O)c(C(C)(C)C)c1)Sc1cc(C(C)(C)C)c(O)c(C(C)(C)C)c1 [Probucol] (12.58 µM) | 3.01 (inactive)
N=C(N)c1ccc(OCCCCCOc2ccc(C(=N)N)cc2)cc1 [Pentamidine] (7.4 µM) | 9.96 (active)
